ID4 SMM – binds human ID4 protein on microarray. small molecule microarray, Flag-ID4 binding, fluorescence F/B. calls only. P47928. AID 624137. hit rate 1.2% among 31,000; call rule not given here;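 further: a binder raises fluorescence above local background on the spot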
STK33 inh – inhibitors of human STK33 kinase | ADP-Glo luminescence, MBP substrate | inhibition, % at 12.5 µM | hit rate 0.44% among 27,000 | AID 2322; in the data active means inhibition above about 20%; inconclusive means no clear call, values can overlap the other calls
Target sequence (Q9BYT3 whole entry, looked up): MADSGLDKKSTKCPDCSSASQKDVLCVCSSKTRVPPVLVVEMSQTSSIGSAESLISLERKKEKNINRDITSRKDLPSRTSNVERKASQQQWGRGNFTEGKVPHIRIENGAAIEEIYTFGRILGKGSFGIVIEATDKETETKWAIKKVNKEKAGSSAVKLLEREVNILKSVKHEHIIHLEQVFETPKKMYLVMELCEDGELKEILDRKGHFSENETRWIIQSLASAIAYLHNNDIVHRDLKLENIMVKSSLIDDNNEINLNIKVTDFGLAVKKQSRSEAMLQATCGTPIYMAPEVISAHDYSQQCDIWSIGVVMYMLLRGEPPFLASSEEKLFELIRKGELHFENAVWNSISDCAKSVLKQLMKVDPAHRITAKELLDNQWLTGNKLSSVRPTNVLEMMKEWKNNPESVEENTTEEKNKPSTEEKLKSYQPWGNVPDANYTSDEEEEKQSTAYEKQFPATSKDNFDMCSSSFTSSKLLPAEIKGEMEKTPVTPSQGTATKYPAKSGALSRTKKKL
p53 PUMA act – mutant p53 pathway reactivation; SW480 PUMA-promoter luciferase; activation, % at 9.98 µM; hit rate 1.5% among 28,000; AID 624151; in the data active means activation above about 52%; inconclusive means no clear call, values can overlap the other calls
Active calls of the source: *; i = inactive; ? = inconclusive; nt = no result given; + = active, no number. A selection: hits, their analogues and other compounds. The true share with any hit is near 2%.

SMILES	ID4 SMM	STK33 inh	p53 PUMA act
CCOc1ccc(OCCSc2nc(C)cc(=O)[nH]2)cc1	i	nt	33.6
COC(=O)C(C)Sc1nnc2c3ccccc3n(Cc3ccccc3)c2n1 (stereo not drawn)	+	7.8	-1.5
CCOc1ccc(-c2nnc(SCC(=O)c3ccccc3N)n2C)cc1	i	-0.4	67.4*
CS(=O)(=O)N(CC(=O)Nc1cccnc1)c1cccc(Br)c1	i	-8.8	-25.1
COCC(=O)Nc1ccc2c(c1)[C@@H]1C[C@H](CC(=O)NC3CCCC3)O[C@@H](CO)[C@@H]1O2	i	nt	-3.5
CS(=O)(=O)N(CC(=O)Nc1ccc(F)cc1)c1cccc2ccccc12	i	-0.6	4.0
Cc1ccc(OCCCn2c(CO)nc3ccccc32)cc1	i	-0.9	63.0*
Cc1ccc(S(=O)(=O)NC(C)C(=O)O)cc1C (stereo not drawn)	i	6.9	-21.1
O=C1O[C@@H](c2ccccc2)[C@@H](c2ccccc2)N2[C@@H](c3ccc(OCCO)cc3)[C@]3(C(=O)Nc4ccc(C#CC5=CCCCC5)cc43)[C@@H](C(=O)N3CCCCCCC3)[C@H]12	i	20.7*	nt
C[C@H]1CN([C@@H](C)CO)C(=O)c2cc(-c3ccc(C(=O)N(C)C)cc3)cnc2O[C@@H]1CN(C)C	i	nt	nt
COCCOC(=O)N1C(=O)[C@@]2(c3cc(C#Cc4ccc(OC)cc4)ccc31)[C@H](C(=O)N1CCc3cc(OC)c(OC)cc3C1)[C@H]1C(=O)O[C@H](c3ccccc3)[C@H](c3ccccc3)N1[C@@H]2c1ccccc1OCCO	+	17.8	nt
C[C@@H]1CN([C@@H](C)CO)C(=O)c2cc(-c3cccc(C(=O)N(C)C)c3)cnc2O[C@@H]1CN(C)C	i	nt	nt
C[C@@H]1CN([C@H](C)CO)C(=O)c2cc(NC(=O)Nc3ccc4c(c3)OCO4)ccc2O[C@@H]1CN(C)Cc1ccncc1	i	nt	-5.3
CC(=O)OC(CCCCc1ccc(O)c(O)c1)CCc1ccc(O)c(O)c1 (stereo not drawn)	nt	-3.0	nt
Cc1nc(CSc2ncnc3sc(C)c(C)c23)cs1	i	5.3	29.6
Cc1cccc(OCCCn2c(CO)nc3ccccc32)c1	i	1.6	24.9
Cc1ccc(C)c(OCC(=O)Nc2cccc(-c3nnc(-c4ccco4)o3)c2)c1	i	13.4	101.7*
O=C(COc1ccccc1)Nc1ccc2oc(-c3cccc(I)c3)nc2c1	i	1.7	36.3
COc1ccc(NC(=O)COc2ccccc2Cl)c([N+](=O)[O-])c1	i	1.8	84.3*
Cc1cccc(OCC(=O)Nc2ccccc2CO)c1C	i	-2.7	69.0*
C[C@H]1CN([C@@H](C)CO)C(=O)c2cc(-c3ccncc3)cnc2O[C@@H]1CN(C)C	+	nt	nt
COc1ccc(C)cc1NC(=O)CNS(=O)(=O)c1cc(Cl)ccc1Cl	i	-0.5	4.0
Cc1cccnc1NC(=O)C(C)Oc1ccccc1 (stereo not drawn)	i	4.3	-14.0
Cc1ccccc1-c1nc(SCC(=O)Nc2ccc(F)c(Cl)c2)n[nH]1	i	-2.4	-6.0
COc1cc2c(cc1NC(=O)C(C)Oc1ccccc1C)oc1ccccc12 (stereo not drawn)	i	-1.9	26.3
SMILES	ID4 SMM	STK33 inh	p53 PUMA act
Cc1c(C(=O)Nc2nnc(SC/C=C/c3ccccc3)s2)oc2ccccc12	i	-2.1	54.0*
c1ccc2c(c1)OCC(c1nnc3sc(-c4ccncc4)nn13)O2 (stereo not drawn)	i	-0.2	4.1
COc1ccc(OC)c(S(=O)(=O)N(C)CC(=O)Nc2ccc(C(F)(F)F)cc2)c1	i	-1.7	-11.8
Cc1cc(C)c2c(=O)[nH]c(SCC(=O)c3ccccc3)nc2n1	i	-1.1	-7.9
C[C@H](CO)N1C[C@H](C)[C@H](CN(C)Cc2ccccc2)Oc2cc(/C=C/c3ccccc3)ccc2S1(=O)=O	i	nt	-9.5
N#CCN(CC#N)C(=O)C(Sc1ccccc1)c1ccccc1 (stereo not drawn)	i	nt	-0.3
Cc1cc(OCC(=O)NCc2ccco2)cc(C)c1Br	i	-6.0	24.8
COc1ccc(OCC(=O)Nc2ccc(OC)cc2[N+](=O)[O-])cc1	i	-1.3	98.0*
Cc1cc(Br)cnc1N=CN(C)C	nt	-0.5	nt
COc1ccc(NC(=S)NC(=O)C(C)Oc2ccc(Cl)cc2Cl)c([N+](=O)[O-])c1 (stereo not drawn)	i	-0.3	2.5
COc1c(OC)c(O)c2c(=O)cc(-c3ccc(O)cc3)oc2c1OC	i	29.3*	16.2
COc1cc2c3cc1Oc1c(OC)c(OC)cc4c1[C@@H](Cc1ccc(OC(=O)c5ccc([N+](=O)[O-])cc5)c(c1)Oc1ccc(cc1)C[C@@H]3N(C)CC2)N(C)CC4	+	3.9	-2.1
COC(=O)C(CC(=O)c1ccc(Cl)cc1)c1cc(=O)oc2cc(OC)ccc12 (stereo not drawn)	i	0.6	10.4
COc1ccc(NC(=O)COc2ccccc2)c([N+](=O)[O-])c1	i	-0.3	71.7*
CC(=O)Nc1ccc(S(=O)(=O)Nc2cccc(-c3cn4ccc(C)cc4n3)c2)cc1	i	0.4	?
Cc1cc(OCC(=O)Nc2cccnc2)ccc1[N+](=O)[O-]	i	-0.5	47.9
Cc1[nH]c2ccccc2c1C(=O)CSc1nnc2ccccn12	i	-4.3	94.9*
Cc1ccc(-c2cc(C(=O)NCc3cccnc3)c3cc(Br)ccc3n2)cc1	i	2.4	67.0*
COc1ccc(S(=O)(=O)NCc2ccco2)c(Cl)c1Cl	i	1.7	-10.6
CCCN(C)C[C@@H]1Oc2ncc(-c3cccc(C(=O)N(C)C)c3)cc2C(=O)N([C@@H](C)CO)C[C@H]1C	+	nt	5.3
CC(=O)Oc1ccc(C(=O)Nc2ccc(S(=O)(=O)Nc3nccs3)cc2)cc1	i	2.5	-17.8
O=C(CSc1ncnc2sc3c(c12)CCC3)Nc1ccc(Cl)cc1	i	5.9	11.0
O=C(CSc1nnc(-c2ccncc2)o1)Nc1ccccc1	i	0.3	31.0
O=C1c2ccccc2C(=O)N1CCCc1nc2c3c4c(sc3ncn2n1)CCCCC4	i	-1.6	-22.3
CCn1cc(CNC(=O)c2cc(-c3cccnc3)nc3ccc(Br)cc23)c(C)n1	i	-5.1	-0.2
SMILES	ID4 SMM	STK33 inh	p53 PUMA act
COc1c2c(cc3oc(=O)ccc13)OC(C)(C)C=C2	i	3.6	nt
CCOC(=O)c1ccccc1NC(=O)COc1ccccc1	i	0.7	7.5
COc1ccc(OCC(=O)Nc2ccccc2OC(F)F)cc1	i	-3.8	64.7*
COC(=O)c1c2ccccc2c(C)c2ccccc12	nt	1.4	nt
Cc1cc(C)c2c(=O)[nH]c(SCC(=O)N3CCOCC3)nc2n1	+	-1.6	-0.6
COC(=O)C(Cc1c[nH]c2ccccc12)NC(=O)C(NC(=O)C(C)NC(=O)/C=C/C(=O)O)C(C)c1c[nH]c2ccccc12 (stereo not drawn)	i	153.9*	nt
COc1ccc(NC(=O)CN(C)S(=O)(=O)c2ccc(F)cc2)cc1OC	i	1.9	-13.0
COc1cc2oc(-c3ccccc3)cc(=O)c2c(O)c1OC	i	9.2	3.2
COc1cc(C2CC(=O)c3c(O)cc(O)cc3O2)ccc1O (stereo not drawn)	i	4.4	-5.0
Cc1cccc(NC(=S)N2CCCCC2C)c1 (stereo not drawn)	nt	-5.7	nt
O=S(=O)(N[C@@H]1CCCN(Cc2cccc(OCCO)c2)C1)c1ccccc1	nt	-10.0	nt
COc1ccc(NC(=O)COc2c(Cl)c(C)c(Cl)c(C)c2Cl)c([N+](=O)[O-])c1	i	-7.3	16.9
COc1ccc(OC)c(NC(=O)c2ccc(C)c(S(=O)(=O)Nc3ccc(C)cc3)c2)c1	+	-1.6	0.9
C=CCOC(=O)[C@H]1[C@@H]2C(=O)O[C@@H](c3ccccc3)[C@@H](c3ccccc3)N2[C@@H](c2ccc(OCCOC(=O)[C@@H]3C[C@@H]4C(=O)N5CCC[C@H]5C(=O)N4[C@@H]3c3ccc(O)cc3)cc2)[C@]12C(=O)Nc1ccc(I)cc12	+	16.4	nt
CC(C)(C)c1ccc(OCC(=O)NCc2ccco2)c(Br)c1	i	-3.5	88.5*

Screens deposited in PubChem BioAssay by Broad Institute.
